Laboratory results taken from PubChem BioAssay (NCI).
About 83,000 compounds went through this panel and 20% of them were active in at least one assay; those are over-represented in the sample as a whole.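 Cell lines were cultured in 96-well plates, exposed to a single compound concentration, and assessed for percent growth 48 hours later.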 A number with no mark means an inactive call. Activity calls are given as the source filed them. How the source made its calls: active means growth percent below 10; inactive means the rest.

Tested on: BT-549 breast
Assay: NCI-60 one-dose screen, 48 h (100 = growth as untreated, 0 = no growth, -100 = all killed)
Conditions: 10 µM unless noted

Row | Compound | growth
1 | Cn1cc(-c2cc(N)n3nc(-c4c[nH]c5ccc(Cl)cc45)cc3n2)c2cc(Br)cnc21 | -16.1% (active)
2 | CN1C(=O)C2(C(C#N)=C(c3ccc(Cl)cc3)Nc3c2c(-c2ccccc2)nn3-c2ccccc2)c2ccccc21 (stereo not drawn) | 93.8%
3 | Cc1nn(-c2ccccc2)c2nc(C)n(C(=O)N/N=C/c3ccccc3)c(=O)c12 | 101%
4 | CN1CCN(CCS(=O)(=O)Nc2cc(-c3ccc4ncnc(Nc5ccc(F)c(Cl)c5)c4c3)cnc2Cl)CC1 | -53% (active)
5 | COc1cc(C2CC(c3ccc(C(F)(F)F)cc3)=Nc3c(N)nc(N)nc3N2)ccc1Oc1nc(Nc2ccc(F)cc2)nc(N(C)C)n1 (stereo not drawn) | 70.3%
6 | COc1ccc2[nH]c(=O)c(CSc3ccccc3Nc3nccc(-c4ccc5c(c4)OCO5)n3)cc2c1 | 67.3%
7 | Cc1cc(=O)oc2cc(OCC(O)CNN3C(=O)c4cccc5c(N6CCN(C)CC6)ccc(c45)C3=O)ccc12 (stereo not drawn) | 113%
8 | CC[C@]12C=CCN3CC[C@]4(C(=C(C(=O)OC)C1)Nc1cc(OC)c([C@@H]5[C@H]6O[C@H]6[C@@]6(CC)CC(C(=O)OC)=C7Nc8cc(OC)ccc8[C@@]78CCN5[C@@H]68)cc14)[C@@H]32 | 62.8%
9 | C#CCCCNCCNc1ccnc2cc(Cl)ccc12 | 66.5%
10 | CCOC(=O)/C(F)=C/C1CC1C(c1ccccc1)c1ccccc1 (stereo not drawn) | 117%
11 | S=C(NCCc1ccccc1)Nc1ccc(OCc2nc3ccc(Cl)cc3[nH]2)cc1 | 45.9%
12 | Cc1ccc(C(=O)C[n+]2cccc3c4ccccc4ccc32)cc1 | 20.8%
13 | CCCn1c(NC(=O)c2cccc(C(N)=O)c2)nc2cc(CN3CCCCC3)ccc21 | -10.8% (active)
14 | CCC(=O)c1c2c(c3ccc4c5ccccc5ccc4n13)C(=O)c1ccccc1C2=O | 114%
15 | O=C1/C(=C/c2cnc(-c3ccccc3)s2)SC(=S)N1Cc1ccc2c(c1)OCO2 | 69.2%
16 | O=c1[nH]c2ccccc2cc1COc1ccc(Nc2nccc(-c3ccc(Cl)cc3)n2)cc1 | 99.3%
17 | O=C(/C=C1\C(=O)N(Cc2ccccc2)c2ccccc21)c1cc2ccccc2oc1=O | 97.1%
18 | COc1ccc(NC(=O)Cn2c(/C=C/c3cccc(Br)c3)nc3ccccc3c2=O)cc1 | 56.1%
19 | O=c1ccc(Cn2c(C(F)(F)F)cc3c(Cl)ncnc32)c[nH]1 | 4.61% (active)
20 | CCCCC[C@@H]1C/C=C(\C)[C@@H](O)C(C)(C)C(=O)[C@@H](C)/C=C(\C)[C@@H]2C[C@H](O)C[C@](O)(CC(=O)O1)O2 | 18.8%
21 | COc1cc(NC(=O)CSc2nnc(-c3ccc(-c4nc5ccc(Cl)cc5[nH]4)cc3)o2)cc(OC)c1OC | 70.7%
22 | Cc1ccc(C2CC(c3ccc(S(=O)(=O)NCCNc4nc(N(C)C)nc(N5CCOCC5)n4)cc3)=Nc3c(N)nc(N)nc3N2)cc1 (stereo not drawn) | 35.2%
23 | CCCCNC(=S)Nc1ccc(OCc2nc3ccc(Cl)cc3[nH]2)cc1 | 31.7%
24 | Nc1nn2c(-c3cc4cc(Br)ccc4oc3=O)ccnc2c1N=Nc1ccc(S(N)(=O)=O)cc1 | 128%
25 | OCCn1cc(-c2nc3ccc4[nH]ncc4c3c3c2CCCC3)cn1 | 30.5%
26 | CN(C)CCCc1ccc(Nc2cnn(C)c(=O)c2Cl)cc1 | 115%
27 | Nc1cc2ccccc2c(=O)n1NC(=O)c1ccccc1 | 120%
28 | Cn1cc(-c2cc(N)n3nc(-c4c[nH]c5ccccc45)cc3n2)c2cc(Cl)ccc21 | -3.57% (active)
29 | O=C(NC(=S)N1CCN(c2ncnc3c2cnn3-c2ccccc2)CC1)c1ccc(Br)cc1 | 65.1%
30 | O=C(N/N=C/c1ccc(B(O)O)s1)c1[nH]c2ccc(Br)cc2c1-c1ccccc1 | -76.2% (active)

Tested on: MDA-MB-435 melanoma
Assay: as above
Conditions: 10 µM unless noted

Row | Compound | growth
31 | CCCCNc1ccc2c3c(cccc13)C(=O)N(c1cccc(-c3nn(-c4ccccc4)cc3-c3nc4ccccc4s3)c1)C2=O | 106%
32 | COc1ccc(-c2cc(-c3cc(OC)c(OC)c(OC)c3)[nH]c(=O)c2C#N)cc1 | 73.6%
33 | COc1cc(C2CC(c3ccc(Cl)cc3)=Nc3c(N)nc(N)nc3N2)ccc1Oc1nc(Nc2ccc(F)cc2)nc(N(C)C)n1 (stereo not drawn) | 44%
34 | O=C(O)CC1S/C(=N/N=C/c2nc3ccccc3s2)NC1=O (stereo not drawn) | 102%
35 | Cc1ccc(S(=O)(=O)N(CCn2ccnc2[N+](=O)[O-])CCn2ccnc2[N+](=O)[O-])cc1 | 98.7%
36 | N#CCc1nnc(NC(=O)c2ccc(-n3c(=O)[nH]c4ccccc4c3=O)cc2)s1 | 106%
37 | O=C(N/N=C/c1ccc(Br)o1)c1[nH]c2ccc(Br)cc2c1-c1ccccc1 | -29.1% (active)
38 | COc1ccc(N=Nc2c(N)nn3c(-c4ccc([N+](=O)[O-])cc4)ccnc23)cc1 | 107%
39 | Cn1cc(-c2cc(N)n3nc(-c4c[nH]c5ccc(Cl)cc45)cc3n2)c2cc(Br)cnc21 | -80.8% (active)
40 | CN1C(=O)C2(C(C#N)=C(c3ccc(Cl)cc3)Nc3c2c(-c2ccccc2)nn3-c2ccccc2)c2ccccc21 (stereo not drawn) | 97.1%
41 | Cc1nn(-c2ccccc2)c2nc(C)n(C(=O)N/N=C/c3ccccc3)c(=O)c12 | 102%
42 | CN1CCN(CCS(=O)(=O)Nc2cc(-c3ccc4ncnc(Nc5ccc(F)c(Cl)c5)c4c3)cnc2Cl)CC1 | 0.425% (active)
43 | COc1cc(C2CC(c3ccc(C(F)(F)F)cc3)=Nc3c(N)nc(N)nc3N2)ccc1Oc1nc(Nc2ccc(F)cc2)nc(N(C)C)n1 (stereo not drawn) | 59.7%
44 | COc1ccc2[nH]c(=O)c(CSc3ccccc3Nc3nccc(-c4ccc5c(c4)OCO5)n3)cc2c1 | 74.5%
45 | Cc1cc(=O)oc2cc(OCC(O)CNN3C(=O)c4cccc5c(N6CCN(C)CC6)ccc(c45)C3=O)ccc12 (stereo not drawn) | 56.9%
46 | CC[C@]12C=CCN3CC[C@]4(C(=C(C(=O)OC)C1)Nc1cc(OC)c([C@@H]5[C@H]6O[C@H]6[C@@]6(CC)CC(C(=O)OC)=C7Nc8cc(OC)ccc8[C@@]78CCN5[C@@H]68)cc14)[C@@H]32 | 57.6%
47 | C#CCCCNCCNc1ccnc2cc(Cl)ccc12 | 59.7%
48 | CCOC(=O)/C(F)=C/C1CC1C(c1ccccc1)c1ccccc1 (stereo not drawn) | 84.8%
49 | S=C(NCCc1ccccc1)Nc1ccc(OCc2nc3ccc(Cl)cc3[nH]2)cc1 | 36.6%

Row | Compound | growth
50 | Cc1ccc(C(=O)C[n+]2cccc3c4ccccc4ccc32)cc1 | 13.5%
51 | CCCn1c(NC(=O)c2cccc(C(N)=O)c2)nc2cc(CN3CCCCC3)ccc21 | 101%
52 | CCC(=O)c1c2c(c3ccc4c5ccccc5ccc4n13)C(=O)c1ccccc1C2=O | -89.8% (active)
53 | O=C1/C(=C/c2cnc(-c3ccccc3)s2)SC(=S)N1Cc1ccc2c(c1)OCO2 | 94.5%
54 | O=c1[nH]c2ccccc2cc1COc1ccc(Nc2nccc(-c3ccc(Cl)cc3)n2)cc1 | 102%
55 | O=C(/C=C1\C(=O)N(Cc2ccccc2)c2ccccc21)c1cc2ccccc2oc1=O | 107%
56 | COc1ccc(NC(=O)Cn2c(/C=C/c3cccc(Br)c3)nc3ccccc3c2=O)cc1 | 67%
57 | O=c1ccc(Cn2c(C(F)(F)F)cc3c(Cl)ncnc32)c[nH]1 | 25.5%
58 | CCCCC[C@@H]1C/C=C(\C)[C@@H](O)C(C)(C)C(=O)[C@@H](C)/C=C(\C)[C@@H]2C[C@H](O)C[C@](O)(CC(=O)O1)O2 | 24%
59 | COc1cc(NC(=O)CSc2nnc(-c3ccc(-c4nc5ccc(Cl)cc5[nH]4)cc3)o2)cc(OC)c1OC | -20.3% (active)
60 | Cc1ccc(C2CC(c3ccc(S(=O)(=O)NCCNc4nc(N(C)C)nc(N5CCOCC5)n4)cc3)=Nc3c(N)nc(N)nc3N2)cc1 (stereo not drawn) | 63.6%
61 | CCCCNC(=S)Nc1ccc(OCc2nc3ccc(Cl)cc3[nH]2)cc1 | 29.4%
62 | Nc1nn2c(-c3cc4cc(Br)ccc4oc3=O)ccnc2c1N=Nc1ccc(S(N)(=O)=O)cc1 | 78.5%
63 | OCCn1cc(-c2nc3ccc4[nH]ncc4c3c3c2CCCC3)cn1 | 12.4%
64 | CN(C)CCCc1ccc(Nc2cnn(C)c(=O)c2Cl)cc1 | 97.8%
65 | Nc1cc2ccccc2c(=O)n1NC(=O)c1ccccc1 | 99.8%
66 | Cn1cc(-c2cc(N)n3nc(-c4c[nH]c5ccccc45)cc3n2)c2cc(Cl)ccc21 | -51.7% (active)
67 | O=C(NC(=S)N1CCN(c2ncnc3c2cnn3-c2ccccc2)CC1)c1ccc(Br)cc1 | 80.3%
68 | O=C(N/N=C/c1ccc(B(O)O)s1)c1[nH]c2ccc(Br)cc2c1-c1ccccc1 | -75.1% (active)
